This is a sample that favours compounds with a hit; in the whole collection about 0.28% have one here.
hcGAS inh: human cGAS inhibition; recombinant h-cGAS, ATP depletion, Kinase-Glo luminescence; inhibition, % at 12.5 µM; 290,000 tested, 0.081% active; AID 1259398;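 further: 0% = vehicle reaction and 100% = reaction without DNA for no activity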
mcGAS inh: blocks mouse cGAS activity; recombinant cGAS, Kinase-Glo ATP depletion luminescence; inhibition, % at 12.5 µM; Q8C6L5; 160,000 tested, 0.15% active;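 further: 0% = negative control wells and 100% = reference inhibitor with no enzyme activity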
Target sequence (Q8C6L5 whole entry, looked up): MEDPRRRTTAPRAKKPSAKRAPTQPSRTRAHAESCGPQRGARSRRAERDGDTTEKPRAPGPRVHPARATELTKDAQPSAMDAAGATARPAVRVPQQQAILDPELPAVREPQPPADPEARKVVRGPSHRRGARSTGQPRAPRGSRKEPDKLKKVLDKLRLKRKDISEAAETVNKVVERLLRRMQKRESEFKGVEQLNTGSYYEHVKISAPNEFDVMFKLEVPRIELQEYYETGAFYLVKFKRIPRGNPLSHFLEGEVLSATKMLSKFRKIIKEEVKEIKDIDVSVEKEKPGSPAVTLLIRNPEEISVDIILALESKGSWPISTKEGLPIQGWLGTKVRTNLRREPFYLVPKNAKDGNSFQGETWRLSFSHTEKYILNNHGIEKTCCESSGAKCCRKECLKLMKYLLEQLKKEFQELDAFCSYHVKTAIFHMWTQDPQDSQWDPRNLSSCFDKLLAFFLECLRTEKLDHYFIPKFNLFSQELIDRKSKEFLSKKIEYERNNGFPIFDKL
NPYLR7 agonist: activates Aedes aegypti NPYLR7 receptor; HEK293T NPYLR7/Galpha15, GCaMP6s calcium fluorescence; activation, % at 10 µM; 270,000 tested, 0.15% active; in the data active means activation above about 40%;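 further: 0% = vehicle and 100% = reference agonist at the receptor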
* = called active by the depositor; · = no result shown; + = active, no number; ! = repeats disagree. Unless noted, no stated cut-off is given here; in the data, active means inhibition above about 40%; inactive means the rest.

SMILES	hcGAS inh	mcGAS inh	NPYLR7 agonist
CC(CC(=O)N1CCN(C(=O)c2n[nH]c3ccccc23)CC1)C1CC1 (stereo unspecified)	1.1	·	-8.5
CN(C)CCNC(=O)CN1Cc2ccc(N3CCOCC3)nc2C1=O	-3.4	-4.2	12.8
COCC1CN(C2CCC2)CC12CCN(C(=O)C1(c3ccccc3)CC1)CC2 (stereo unspecified)	-18.3	-5.6	·
O=C1/C(=C/c2cc3ccccc3o2)Oc2cc(O)ccc21	-11.1	·	49.4*
C=c1ccccc1=C1NNc2c3ccc(Cl)cc3nc(=NCCN(C)C)n21	3.1	1.9	·
O=C1Nc2ccccc2C1C=NN1CCOCC1 (stereo unspecified)	-3.2	-7.3	51.4*
CCN1CCc2c(sc(NC(C)=O)c2-c2nc3ccccc3s2)C1	72.8*	94.2*	5.2
O=C(/C=C/c1cccc([N+](=O)[O-])c1)n1cnc2ccccc21	-1.8	41.9*	3.7
CS(=O)(=O)N=C1C=C(S(=O)(=O)c2ccccc2)C(=O)c2ccccc21	55.2*	·	2.2
CCN(CC)CCNc1ccc(CO)c2sc3ccccc3c(=O)c12	54.4*!	·	-4.2
COc1ccc(CN2COc3ccc4c(c3C2)O/C(=C\c2ccncc2)C4=O)cc1OC	-1.7	6.8	33.4
CCN(CC)Cc1ccccc1CNc1ccnc2ccsc12	-5.7	-14.6	1.8
CC(C)N(CC(=O)N1c2ccccc2-n2cccc2C1c1cccc(Cl)c1)C(=O)c1ccc(C(F)(F)F)cc1 (stereo unspecified)	-0.4	-2.2	-0.6
COc1ccc(S(=O)(=O)NCC2CCCN(C(=O)C3CCOCC3)C2)cc1 (stereo unspecified)	-2.2	-4.2	-1.4
O=[N+]([O-])c1ccc(OC2=NS(=O)(=O)c3cc([N+](=O)[O-])ccc32)cc1	-8.2	-5.3	8.8
COc1ccc(NC(C)c2nc(-c3cccs3)no2)c(OC)c1 (stereo unspecified)	-12.0	-15.3	-0.2
COC(=O)c1ccc(C(=O)OC)c(NC(=O)c2cc3cc(Cl)ccc3oc2=O)c1	-6.0	-6.3	-1.4
COc1ccc(CCN(Cc2ccc(C)s2)C(=O)CN(CC2CCCO2)C(=O)Nc2ccc(Cl)c(Cl)c2)cc1OC (stereo unspecified)	-4.6	-5.6	-0.7
CCOC(=O)C1(Cc2cccc(OC)c2)CCCN(C(=O)c2csc(SC)n2)C1 (stereo unspecified)	-1.9	·	9.1
COCCOc1nc(-c2ccccc2C)n(-c2ccc(NC(=O)c3cccs3)cc2)n1	-1.8	-3.3	·
CCOC(=O)c1sc(N)c(C(N)=O)c1C	-9.2	·	1.3
CC(N)C(=O)Nc1nnc(-c2ccccc2)s1 (stereo unspecified)	-6.2	-4.7	-7.5
CCCn1nc(C)c(CNc2nc(CCN)nc3ccccc23)c1C	-2.9	-14.6	8.6
COc1cc2oc(=O)cc(C)c2c(OC)c1OC(C)=O	2.3	·	-0.7
CCC(=O)Oc1ccc2c(c1)O/C(=C\c1ccco1)C2=O	16.8	79.6*	-0.9
SMILES	hcGAS inh	mcGAS inh	NPYLR7 agonist
O=C1c2ccccc2C(=O)C1c1ccnc2ccccc12	-3.7	-1.5	102.6*
Cc1ccc(C(c2cc(Br)ccc2O)N2CCCCC2)cc1 (stereo unspecified)	-6.5	·	-3.7
CCc1cn[nH]c1C1CCCN(C(=O)c2csc(Cc3ccccc3)n2)C1 (stereo unspecified)	54.8*	-13.4	8.8
O=C(C1CCN(c2cc(F)cc(F)c2)C1=O)N1CCN2CCCCC2C1 (stereo unspecified)	-4.7	-11.6	3.7
COc1ccc2c(c1)OCC(C(=O)OCc1nccn1CC(F)(F)F)C2 (stereo unspecified)	-6.9	-14.6	-1.6
COC(=O)CCCC(=O)N1CCCN(c2nc3ccccc3nc2-c2ccccc2)CC1	-5.4	-5.9	2.3
COc1ccc2c(c1)OC/C(=C\c1ccc(OC)c(O)c1)C2=O	-7.2	45.7*	·
CCOc1ccccc1C(=O)N1CCC(c2cn(Cc3cccc(F)c3)c3ccccc23)CC1	-2.8	-4.5	-1.7
COc1ccc(C(=O)COc2ccc(-c3noc(C(C)C)n3)cc2)cc1	+	·	6.9
O=C(OCc1cc2c(cc1Br)OCO2)c1cnccn1	69.4*	-1.9	-0.7
Cn1c(=NN=Cc2ccc(O)c(O)c2O)sc2ccccc21	-14.1	·	-6.3
CN(CC1COc2ccccc2O1)C(=O)CN1C(=O)c2ccccc2S1(=O)=O (stereo unspecified)	-6.5	·	2.5
N#CC1C(=N)Oc2cc(O)ccc2C1c1ccccc1I (stereo unspecified)	4.0	1.9	82.2*
O=C(c1cccc(F)c1)N(Cc1cccc(OCc2nc(CO)cs2)c1)Cc1ccco1	-4.7	-3.7	-7.8
CCCNC(=O)N1CCN(c2nc3c(s2)CN(C(=O)CC)CC3)CC1	-5.7	-6.1	·
O=c1oc2c(-c3ccc(Br)cc3)cc(O)cc2s1	-4.9	-6.4	-0.1
CCCCc1nn2c(N)c(C=C3C=CC(=O)C(OCC)=C3)c(=O)nc2s1	-2.2	·	38.7
Cc1cc(=O)n2[nH]cc(-c3ccccc3Cl)c2n1	45.5*	26.3	2.7
O=c1oc2cc(O)ccc2cc1-c1nc2ccccc2o1	5.0	·	216.4*
